Screening results as filed in PubChem BioAssay.
NS3h inh CB = blocks HCV NS3 helicase binding to DNA | NS3h Cy5-dT15 DNA binding, fluorescence polarization | inhibition, % at 100 µM | actives 1.6% (n = 16,000);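 active = inhibition above the average over every tested compound plus 3 SD, cut at about 40% in these data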
Cy5 interf NS3h = counter-screen for HCV NS3 helicase inhibitors: fluorescence interference; fluorescence interference ratio at 100 µM; AID 720488; actives 6% (n = 16,000); Cy5-dT15 DNA with NS3h; actives lie on both sides; signal over control mean, under 1 quenches;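 active = compound fluorescence over control fluorescence at most 0.8, a quencher, or at least a set upper limit, an enhancer; inactive = ratio between 0.8 and the set upper limit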
An asterisk follows results filed as active. The list is not random: actives were taken first. Their share in the collection is about 7.6%.

SMILES | NS3h inh CB | Cy5 interf NS3h
O=C(N/N=C\c1ccc(F)cc1)/C(=C\c1ccc2c(c1)OCO2)NC(=O)c1ccccc1 | 5 | 1.1
CN1C(=O)/C(=C/c2c(Cl)cccc2Cl)SC1=S | -8 | 0.96
O=C1NC(=S)S/C1=C/c1ccc(OCc2cccc(C(=O)O)c2)cc1 | 46* | 0.92
Cn1ccnc1SCC(=O)c1ccc(Br)cc1 | 12 | 0.77*
COC(=O)c1cc(C(=O)NCc2ccc(OC)cc2)cc([N+](=O)[O-])c1 | 10 | 0.96
COC(=O)c1ccc(-c2ccc(/C=C3/SC(=S)N(c4ccccc4)C3=O)o2)cc1 | 1 | 1
COC(=O)c1cc(C(=O)Nc2nc3ccccc3s2)cc([N+](=O)[O-])c1 | -6 | 0.53*
CCOC(=O)C1CCN(C(=O)Cc2ccc(Cl)cc2)CC1 | 5 | 0.91
CCOc1ccc2ccc(OCC)c(/C=C3/SC(=S)NC3=O)c2c1 | -2 | 1
CCOC(=O)c1c(N)n(CCO)c2nc3ccccc3nc12 | 1 | 1.1
Cc1ccc(C(=O)Nc2ccccc2C(=O)NC(Cc2c[nH]c3ccccc23)C(=O)O)cc1 (stereo not drawn) | 17 | 0.98
CC(Oc1ccc(Cl)cc1Cl)C(=O)NCCN(C)C (stereo not drawn) | 4 | 0.71*
CCN(CC)c1ccc(/C=C2/SC(=S)N(CNc3cccc(C)c3)C2=O)cc1 | 9 | 0.65*
O=C(NC(=S)Nc1cccc(Cl)c1)c1ccco1 | -1 | 0.99
Cc1cc([N+](=O)[O-])ccc1NC(=O)c1ccccc1 | -19 | 1
O=C1NC(=O)N(c2ccccc2)C(=O)/C1=C\c1ccccc1OCc1ccccc1F | 22 | 1
Cc1ccc(/C(N)=N\OC(=O)c2ccc([N+](=O)[O-])cc2)cc1 | 31 | 0.87
O=C(COc1ccc2c(c1)oc(=O)c1ccccc12)c1ccccc1 | -72 | 1.4*
CCCOc1c(Br)cc(C2C3=C(CC(C)(C)CC3=O)OC3=C2C(=O)CC(C)(C)C3)cc1OC | 17 | 0.97
CCSc1nnc(NC(=O)c2ccc(Br)o2)s1 | 10 | 0.77*
CCOc1ccccc1/C=C1/C(=O)NN(c2ccc(C)c(C)c2)C1=O | 16 | 0.91
CC(C)COc1ccc(C(=O)NCCc2c[nH]c3ccccc23)cc1 | 15 | 1
N#Cc1c2c(c(Nc3cccc(Cl)c3)n3c1nc1ccccc13)CCC2 | 2 | 1.1
COc1ccc(CCNc2cc(N3CCN(C)CC3)ccc2[N+](=O)[O-])cc1OC | 46* | 0.98
O=[N+]([O-])c1ccccc1NC(=NS(=O)(=O)c1ccc(Cl)cc1)c1ccccc1 | 20 | 0.69*
SMILES | NS3h inh CB | Cy5 interf NS3h
O=C(N/N=C\c1cccc(Br)c1)C(Oc1ccccc1)Oc1ccccc1 | 9 | 0.78*
CC(C)N(C(=O)c1ccc(C(=O)Nc2ccc(Nc3ccccc3)cc2)cc1)C(C)C | 17 | 0.7*
COc1c(Cl)cc(C(=O)Nc2c(C)cccc2C)cc1Cl | 10 | 0.97
Cc1ccc(N2C(=O)NC(=O)/C(=C\c3ccc(OCc4cccc(C(=O)O)c4)cc3)C2=O)cc1 | 52* | 1
CC1CCN(Cc2c(O)ccc3ccccc23)CC1 | 0 | 1
O=C(c1ccc(Br)cc1)N1CCN(c2ccc(Cl)cc2[N+](=O)[O-])CC1 | 6 | 1
CCC1(C)Cc2ccccc2/C(=C/C(=O)NC)N1 (stereo not drawn) | 3 | 1
O=C1c2ccccc2C(=O)N1/N=C\c1c(O)ccc2ccccc12 | 9 | 0.62*
O=C(c1cc2n(n1)C(C(F)(F)F)CC(c1ccc(F)cc1)N2)N1CCCC1 (stereo not drawn) | 8 | 0.75*
CCN(CC)c1ccc(/C=C2\C(=O)NC(=O)N(c3cccc(C)c3)C2=O)c(OC)c1 | 13 | 1.3*
O=C(Nc1ccc(Cl)cc1)C1CC1(c1ccccc1)c1ccccc1 (stereo not drawn) | 29 | 0.85
COc1cc(NC(=O)C(c2ccccc2)c2ccccc2)cc(OC)c1 | 34 | 1
O=C1C(=Cc2cccc(Cl)c2)C(=O)c2ccccc21 | 4 | 1
Cc1ccc(C(=O)N/C(=C\c2ccc(Cl)cc2)C(=O)NCC(C)C)cc1 | 41* | 0.96
O=C(COc1cccc([N+](=O)[O-])c1)Nc1cccc(-c2nc3ccccc3[nH]2)c1 | -11 | 0.96
COc1cccc(OCCOc2ccc(/C=C3/SC(=S)N(c4ccccc4)C3=O)cc2OC)c1 | 16 | 1
CC(=O)ON=C1c2cc(S(=O)(=O)N(C)C)ccc2-c2ccc(S(=O)(=O)N(C)C)cc21 | 13 | 0.61*
COc1ccc(N=C2C(=O)Nc3ccc(C)c(Br)c32)cc1 | 21 | 0.66*
CCOc1ccccc1NC(=O)c1c(NC(=O)Cc2ccccc2)sc2c1CCCCC2 | 6 | 1.1
COc1cccc(/C=C2/C(=O)NN(c3ccc(C)cc3)C2=O)c1O | 5 | 0.9
CCOc1ccccc1NC(=O)CSc1nnc(C)s1 | 0 | 0.68*
COc1cc(CN2CCN(Cc3ccccc3C)CC2)c([N+](=O)[O-])cc1OC | -8 | 0.93
COc1cc(C2NC(=O)NC(C)=C2C(=O)OCCc2ccccc2)cc(Cl)c1O (stereo not drawn) | 6 | 0.96
CCOC(=O)C1=C(C)N=c2s/c(=C/c3cc(Cl)c(OCC(=O)O)c(OC)c3)c(=O)n2C1c1ccccc1Cl (stereo not drawn) | -4 | 0.98
O=S(=O)(Nc1ccc(Br)cc1)c1ccc(Cl)cc1 | 10 | 0.79*
SMILES | NS3h inh CB | Cy5 interf NS3h
O=C(Nc1ccc2nn(-c3ccccc3)nc2c1)c1cccc(F)c1 | -20 | 0.94
COc1ccc(N(CC(=O)Nc2ccccc2Br)S(C)(=O)=O)cc1 | 18 | 1.3*
CCC(C)NCC(O)Cn1c2ccc(Cl)cc2c2cc(Cl)ccc21 (stereo not drawn) | 5 | 0.77*
O=C(CN1C(=O)/C(=C/c2ccccc2)SC1=S)Nc1cc([N+](=O)[O-])ccc1O | 16 | 1
O=[N+]([O-])c1ccc(Cl)cc1NCCOc1ccc(F)cc1 | 21 | 0.69*
O=C(Nc1ccc(Cl)c(Cl)c1)c1cnn2c1NC(c1ccc(Br)cc1)CC2C(F)(F)F (stereo not drawn) | 14 | 0.98
Cc1cccc(/C=N\N2CCN(Cc3cccc4ccccc34)CC2)c1 | 14 | 1
COc1ccccc1CNC(=O)C(=O)Nc1cccc(C(F)(F)F)c1 | 8 | 1
O=C(Nc1ccc(Nc2ccccc2)cc1)c1ccc([N+](=O)[O-])cc1 | 17 | 0.95
CCc1ccccc1N(CC(=O)Nc1ccc(C)cc1)S(C)(=O)=O | 11 | 0.94
C=CCN1C(=O)/C(=C2\SC(=S)N(Cc3ccco3)C2=O)c2ccccc21 | 17 | 0.98
CC(=O)Nc1ccc(NC(=O)c2ccccc2OC(F)F)cc1 | 6 | 0.77*
COc1cc(C(=O)O)c(-n2c(C)ccc2C)cc1OC | 29 | 1.4*
O=S(=O)(c1ccc2c(c1)C(=NO)c1cc(S(=O)(=O)N3CCCC3)ccc1-2)N1CCCC1 | 0 | 1
Cc1ccc(/C=C(\C#N)c2nc3ccccc3s2)cc1 | 3 | 0.86
CC(=O)COc1ccc2c3c(c(=O)oc2c1C)CCC3 | 12 | 1.1
Cc1ccc(C(=O)c2c(C)oc3ccc(O)cc23)cc1 | 13 | 0.87
O=C(N/N=C\c1ccc[nH]1)c1ccccc1[N+](=O)[O-] | 15 | 0.67*
Cc1ccc(C(=O)COc2cc(OCC(=O)c3ccc(C)cc3)c3c(C)cc(=O)oc3c2)cc1 | 2 | 0.66*
Cc1ccc2nc(Nc3nc(C)cc(-c4ccccc4)n3)nc(C)c2c1 | 23 | 1.1
CC1CCN(c2cc(N3CCN(C(=O)c4cccc(F)c4)CC3)c([N+](=O)[O-])cc2F)CC1 | -2 | 1.1
CN(Cc1ccccc1)C(=O)c1nn2c(C(F)(F)F)cc(-c3ccccc3)nc2c1Cl | 8 | 0.61*
Cc1ccc(-c2cc3nc(C)c(Cl)c(=O)n3[nH]2)cc1 | 14 | 0.77*
